In the supplement of paper PMC10849652:
Of roughly 8,800 targets only a part is listed; those with a hit were picked by preference. About 0.5% of all pairs of compound and target were hits.

Assays:
Assay in all cases: log2 fold change, soluble protein after heating vs DMSO (PISA); higher = thermal stabilisation; K562 lysate, 10 uM; active = over 0.2 and 3.5 SD of the protein, either way, in both replicates (recomputed)
[1] = compound: Cc1cn(-c2cc(NC(=O)c3ccc(C)c(Nc4nccc(-c5cccnc5)n4)c3)cc(C(F)(F)F)c2)cn1 [nilotinib]
Procedure, shortened: (§1)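 To prepare the extract, K562 pellets were dounce-homogenised in PBS pH 7.4 with 1 mM MgCl2, giving crude material at 1 mg/mL protein. This was treated with 10 μM compound for 30 min, then heated in aliquots for 3 min over 48°C-58°C before pooling and addition of NP-40 to 0.5% at 4°C. Centrifugation at 21,000xg for 90 min left soluble protein in the supernatant, which TMTpro 16plex LC-MS/MS quantified with equalised channel sums. Results are log-two fold changes in thermal stability compared with solvent controls, from duplicates.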

[2] = compound: Cc1nc(Nc2n[nH]c3c2CN(C(=O)N[C@H](CN(C)C)c2ccccc2)C3(C)C)c2sccc2n1
Procedure, shortened: as §1

[3] = compound: Cc1nc(Nc2ncc(C(=O)Nc3c(C)cccc3Cl)s2)cc(N2CCN(CCO)CC2)n1 [dasatinib]
Procedure, shortened: as §1

[4] = compound: Cc1ncc(-c2ccnc(Nc3ccc(S(C)(=O)=O)cc3)n2)n1C(C)C
Procedure, shortened: as §1

[5] = compound: Cn1cc(-c2ccc3c(c2)CCN3C(=O)Cc2cccc(C(F)(F)F)c2)c2c(N)ncnc21
Procedure, shortened: as §1

[6] = compound: Cn1cc(CNCC2CCN(c3ncc(C(=O)NO)cn3)CC2)c2ccccc21 [quisinostat]
Procedure, shortened: as §1

[7] = compound: Cn1cncc1[C@@](N)(c1ccc(Cl)cc1)c1ccc2c(c1)c(-c1cccc(Cl)c1)cc(=O)n2C [tipifarnib]
Procedure, shortened: as §1

[8] = compound: NC(=O)Nc1cc(-c2cccc(F)c2)sc1C(=O)N[C@H]1CCCNC1
Procedure, shortened: as §1

[9] = compound: NC(=O)c1cnc(N[C@@H]2CCCC[C@@H]2N)nc1Nc1cccc(-n2nccn2)c1
Procedure, shortened: as §1

[10] = compound: NC1(c2ccc(-c3nc4ccn5c(=O)[nH]nc5c4cc3-c3ccccc3)cc2)CCC1
Procedure, shortened: as §1

[11] = compound: NCC(=O)Nc1ccc(-n2nc(C(F)(F)F)cc2-c2ccc3c(ccc4ccccc43)c2)cc1
Procedure, shortened: as §1

[12] = compound: O=C(CCCCCCC(=O)Nc1ccccc1)NO [vorinostat]
Procedure, shortened: as §1

[13] = compound: O=C(O)c1ccc2c(c1)nc(Nc1cccc(Cl)c1)c1ccncc12 [silmitasertib]
Procedure, shortened: as §1

[14] = compound: O=C1NC(=O)C(c2cnc3ccccn23)=C1c1cn2c3c(cc(F)cc13)CN(C(=O)N1CCCCC1)CC2
Procedure, shortened: as §1

[15] = compound: c1cn2cc(-c3ccc4cn[nH]c4c3)nc(Nc3ccc(N4CCOCC4)cc3)c2n1 [entospletinib]
Procedure, shortened: as §1

Measured: log2 fold change

KIF14 (UniProt Q15058)
inactive: [1] 0.003 | [2] 0.042 | [3] -0.035 | [4] 0.033 | [5] 0.007 | [6] -0.139 | [7] -0.046 | [8] 0 | [9] 0.001 | [10] -0.024 | [11] 0.082 | [13] -0.016 | [14] -0.019 | [15] -0.055
active: [12] -0.286

LUC7L (UniProt Q9NQ29)
Chain of UniProt Q9NQ29 (Q9NQ29 whole entry, looked up): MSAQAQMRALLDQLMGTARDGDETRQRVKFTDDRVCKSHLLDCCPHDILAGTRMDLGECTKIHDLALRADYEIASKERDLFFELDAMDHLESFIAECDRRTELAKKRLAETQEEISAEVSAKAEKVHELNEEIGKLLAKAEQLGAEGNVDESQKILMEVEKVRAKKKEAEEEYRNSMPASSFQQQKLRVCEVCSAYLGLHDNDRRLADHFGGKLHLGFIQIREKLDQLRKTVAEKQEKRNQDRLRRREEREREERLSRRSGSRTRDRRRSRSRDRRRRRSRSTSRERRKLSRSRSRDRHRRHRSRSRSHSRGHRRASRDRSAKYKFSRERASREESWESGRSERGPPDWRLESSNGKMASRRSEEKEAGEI
inactive: [1] -0.027 | [2] -0.113 | [3] -0.032 | [4] -0.047 | [5] 0.023 | [6] 0.22 | [7] 0.033 | [8] -0.207 | [9] -0.014 | [10] 0.032 | [11] 0.003 | [12] 0.136 | [13] -0.126 | [14] -0.016 | [15] -0.019

LRPPRC (UniProt P42704)
inactive: [1] -0.019 | [2] -0.004 | [3] -0.062 | [4] 0.012 | [5] 0.056 | [6] -0.003 | [7] -0.027 | [8] 0.052 | [9] 0.047 | [10] 0.004 | [11] -0.004 | [13] 0.072 | [14] 0.023 | [15] 0.035
active: [12] -0.259

LARP4B (UniProt Q92615)
Chain of UniProt Q92615 (Q92615 whole entry, looked up): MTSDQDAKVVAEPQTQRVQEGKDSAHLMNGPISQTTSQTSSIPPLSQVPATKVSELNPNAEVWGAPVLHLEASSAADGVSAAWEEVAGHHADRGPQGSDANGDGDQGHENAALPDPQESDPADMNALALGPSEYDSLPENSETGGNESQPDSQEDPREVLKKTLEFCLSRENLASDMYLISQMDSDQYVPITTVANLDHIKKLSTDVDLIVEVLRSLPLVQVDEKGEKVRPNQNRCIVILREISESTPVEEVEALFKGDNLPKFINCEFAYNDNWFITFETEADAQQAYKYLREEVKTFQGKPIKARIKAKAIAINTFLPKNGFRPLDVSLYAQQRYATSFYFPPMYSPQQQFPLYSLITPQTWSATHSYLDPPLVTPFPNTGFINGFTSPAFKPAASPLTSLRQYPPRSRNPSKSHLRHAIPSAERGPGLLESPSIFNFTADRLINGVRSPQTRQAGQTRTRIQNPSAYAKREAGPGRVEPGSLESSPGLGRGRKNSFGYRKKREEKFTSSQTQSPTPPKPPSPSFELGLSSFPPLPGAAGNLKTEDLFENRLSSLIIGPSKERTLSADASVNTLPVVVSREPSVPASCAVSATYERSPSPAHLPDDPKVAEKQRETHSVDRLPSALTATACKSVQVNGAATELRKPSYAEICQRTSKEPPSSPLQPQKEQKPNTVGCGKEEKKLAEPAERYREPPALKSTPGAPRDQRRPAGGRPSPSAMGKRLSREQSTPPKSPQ
active: [12] -0.306
inactive: [1] -0.05 | [2] 0.03 | [3] -0.053 | [4] -0.02 | [5] 0.012 | [6] -0.026 | [7] 0 | [8] 0.026 | [9] -0.001 | [10] 0.008 | [11] 0.019 | [13] 0.032 | [14] -0.028 | [15] -0.011

MRPL15 (UniProt Q9P015)
inactive: [1] 0.011 | [2] -0.034 | [3] 0.004 | [4] -0.028 | [5] -0.008 | [6] -0.022 | [7] 0.012 | [8] 0.005 | [9] 0.012 | [10] -0.181 | [11] 0.068 | [12] 0.137 | [13] -0.071 | [14] -0.02 | [15] -0.061

KPNA2 (UniProt P52292)
active: [12] -0.376
inactive: [1] -0.051 | [2] -0.002 | [3] -0.041 | [4] 0.018 | [5] 0.039 | [6] -0.01 | [7] -0.023 | [8] 0.026 | [9] 0.039 | [10] -0.05 | [11] -0.014 | [13] 0.018 | [14] 0.009 | [15] 0.019

MED12 isoform 2 (UniProt Q93074)
active: [12] -0.466
inactive: [1] -0.017 | [2] -0.025 | [3] -0.024 | [4] -0.009 | [5] 0.01 | [6] -0.05 | [7] 0.005 | [8] 0.034 | [9] 0.019 | [10] 0.002 | [11] 0.003 | [13] -0.044 | [14] -0.008 | [15] -0.012

LSS (UniProt P48449)
inactive: [1] 0.042 | [2] 0.001 | [3] 0.016 | [4] -0.025 | [5] 0.047 | [6] -0.022 | [7] -0.065 | [8] 0.003 | [9] 0.083 | [10] 0.092 | [11] -0.042 | [12] 0.049 | [13] -0.039 | [14] -0.014 | [15] -0.043

KIF22 (UniProt Q14807)
Chain of UniProt Q14807 (Q14807 whole entry, looked up): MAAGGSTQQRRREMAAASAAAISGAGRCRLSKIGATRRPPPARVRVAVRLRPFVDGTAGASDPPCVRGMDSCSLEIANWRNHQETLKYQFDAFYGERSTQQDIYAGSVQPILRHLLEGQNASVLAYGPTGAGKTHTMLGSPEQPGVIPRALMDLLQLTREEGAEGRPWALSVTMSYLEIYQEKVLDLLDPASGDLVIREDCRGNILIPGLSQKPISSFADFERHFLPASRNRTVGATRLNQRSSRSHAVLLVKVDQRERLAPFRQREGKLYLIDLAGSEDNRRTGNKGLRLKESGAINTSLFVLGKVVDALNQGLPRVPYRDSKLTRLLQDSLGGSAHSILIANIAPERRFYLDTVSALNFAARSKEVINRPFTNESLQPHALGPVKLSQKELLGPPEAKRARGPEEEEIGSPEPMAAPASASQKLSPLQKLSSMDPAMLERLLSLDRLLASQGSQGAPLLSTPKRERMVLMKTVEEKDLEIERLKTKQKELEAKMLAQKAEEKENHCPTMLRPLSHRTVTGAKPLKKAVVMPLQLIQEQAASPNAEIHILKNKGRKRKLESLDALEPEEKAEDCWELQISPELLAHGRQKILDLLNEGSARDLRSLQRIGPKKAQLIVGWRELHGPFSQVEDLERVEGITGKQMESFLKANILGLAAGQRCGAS
active: [6] -0.451
inactive: [1] 0.041 | [2] -0.021 | [3] -0.023 | [4] -0.029 | [5] -0.055 | [7] -0.015 | [8] 0.081 | [9] -0.023 | [10] -0.171 | [11] 0.069 | [12] 0.158 | [13] -0.128 | [14] 0.156 | [15] 0.001

MICU1 isoform 3 (UniProt Q9BPX6)
Chain of UniProt Q9BPX6 (Q9BPX6 whole entry, looked up): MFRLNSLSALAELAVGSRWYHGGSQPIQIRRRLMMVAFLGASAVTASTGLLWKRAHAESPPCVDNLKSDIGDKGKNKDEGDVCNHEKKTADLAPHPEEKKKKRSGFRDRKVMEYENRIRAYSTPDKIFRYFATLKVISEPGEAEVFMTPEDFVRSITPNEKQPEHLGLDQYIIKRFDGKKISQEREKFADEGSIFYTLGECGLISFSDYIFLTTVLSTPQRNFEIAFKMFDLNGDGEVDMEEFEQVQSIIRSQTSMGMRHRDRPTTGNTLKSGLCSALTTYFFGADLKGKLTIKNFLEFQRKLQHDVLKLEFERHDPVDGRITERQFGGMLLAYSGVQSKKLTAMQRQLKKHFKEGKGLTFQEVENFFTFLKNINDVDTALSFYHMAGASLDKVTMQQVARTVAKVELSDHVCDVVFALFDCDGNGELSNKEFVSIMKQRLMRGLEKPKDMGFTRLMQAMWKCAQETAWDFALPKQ
inactive: [1] 0.01 | [2] -0.044 | [3] -0.02 | [4] -0.015 | [5] 0.027 | [6] 0.002 | [7] -0.015 | [8] -0.026 | [9] 0.06 | [10] -0.021 | [11] -0.085 | [12] -0.133 | [13] 0.065 | [14] -0.003 | [15] -0.019

MAP2K3 isoform 3 (UniProt P46734)
Chain of UniProt P46734 (P46734 whole entry, looked up): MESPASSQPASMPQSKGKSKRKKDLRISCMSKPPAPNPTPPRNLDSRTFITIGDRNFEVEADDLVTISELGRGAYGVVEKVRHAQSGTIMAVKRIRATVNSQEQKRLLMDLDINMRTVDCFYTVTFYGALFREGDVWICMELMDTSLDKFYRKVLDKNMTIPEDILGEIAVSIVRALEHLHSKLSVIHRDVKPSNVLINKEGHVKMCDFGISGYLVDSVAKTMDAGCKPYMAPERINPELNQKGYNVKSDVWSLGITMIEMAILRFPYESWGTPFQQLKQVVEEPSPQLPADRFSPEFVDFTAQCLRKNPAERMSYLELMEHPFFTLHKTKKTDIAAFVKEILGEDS
active: [12] -0.577
inactive: [1] -0.001 | [2] -0.004 | [3] -0.021 | [4] 0.021 | [5] 0.059 | [6] -0.055 | [7] -0.093 | [8] 0.034 | [9] -0.03 | [10] 0.131 | [11] -0.033 | [13] 0.149 | [14] 0.025 | [15] 0.072

MED10 (UniProt Q9BTT4)
Chain of UniProt Q9BTT4 (Q9BTT4 whole entry, looked up): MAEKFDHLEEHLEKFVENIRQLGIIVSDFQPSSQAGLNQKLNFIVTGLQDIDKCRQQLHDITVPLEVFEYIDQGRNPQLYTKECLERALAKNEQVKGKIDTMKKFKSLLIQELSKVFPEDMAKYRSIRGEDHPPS
active: [15] -0.349
inactive: [1] 0.042 | [2] -0.012 | [3] 0.031 | [4] -0.021 | [5] 0.043 | [6] 0.04 | [7] -0.066 | [8] -0.082 | [9] 0.025 | [10] -0.045 | [11] -0.001 | [12] -0.04 | [13] -0.085 | [14] 0.021

METTL7A (UniProt Q9H8H3)
Chain of UniProt Q9H8H3 (Q9H8H3 whole entry, looked up): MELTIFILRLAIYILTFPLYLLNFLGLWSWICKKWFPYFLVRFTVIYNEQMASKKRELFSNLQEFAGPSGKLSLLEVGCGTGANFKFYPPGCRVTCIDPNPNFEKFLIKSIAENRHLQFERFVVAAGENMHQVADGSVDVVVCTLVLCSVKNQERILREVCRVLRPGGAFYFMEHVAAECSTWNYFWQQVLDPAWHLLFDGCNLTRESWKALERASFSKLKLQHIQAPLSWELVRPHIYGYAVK
inactive: [1] 0.168 | [2] 0.014 | [3] 0.198 | [4] -0.01 | [5] 0.096 | [6] -0.112 | [7] 0.03 | [8] -0.026 | [9] -0.055 | [10] -0.068 | [11] 0.037 | [12] 0.017 | [13] -0.053 | [14] 0.274 | [15] -0.001

MAPK1 (UniProt P28482)
Chain of UniProt P28482 (P28482 whole entry, looked up): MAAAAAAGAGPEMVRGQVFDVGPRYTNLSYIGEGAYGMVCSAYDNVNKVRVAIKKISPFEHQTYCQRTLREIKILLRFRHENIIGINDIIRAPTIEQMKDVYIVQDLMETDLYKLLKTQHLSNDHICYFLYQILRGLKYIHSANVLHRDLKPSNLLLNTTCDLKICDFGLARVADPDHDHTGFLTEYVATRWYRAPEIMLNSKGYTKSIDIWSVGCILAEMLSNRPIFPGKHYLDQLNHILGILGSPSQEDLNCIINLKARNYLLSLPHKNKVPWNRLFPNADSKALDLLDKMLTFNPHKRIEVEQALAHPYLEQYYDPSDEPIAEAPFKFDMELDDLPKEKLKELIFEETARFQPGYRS
inactive: [1] -0.042 | [2] 0.205 | [3] -0.014 | [4] 0.091 | [5] -0.01 | [6] 0.07 | [7] 0.011 | [8] 0.01 | [9] 0.088 | [10] 0.003 | [11] -0.027 | [12] 0.039 | [13] 0.042 | [14] -0.005 | [15] -0.039

LAGE3 (UniProt Q14657)
Chain of UniProt Q14657 (Q14657 whole entry, looked up): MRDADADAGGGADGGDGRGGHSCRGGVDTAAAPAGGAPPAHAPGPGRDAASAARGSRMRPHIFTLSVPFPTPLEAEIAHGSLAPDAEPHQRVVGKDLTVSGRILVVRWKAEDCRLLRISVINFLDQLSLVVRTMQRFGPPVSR
inactive: [1] -0.065 | [2] 0.186 | [3] 0.006 | [4] -0.055 | [5] 0.021 | [6] -0.03 | [7] 0.1 | [8] 0.013 | [9] 0.017 | [10] 0.084 | [11] 0.045 | [12] -0.085 | [13] -0.016 | [14] -0.041 | [15] -0.043

MORF4L1 isoform 2 (UniProt Q9UBU8)
Chain of UniProt Q9UBU8 (Q9UBU8 whole entry, looked up): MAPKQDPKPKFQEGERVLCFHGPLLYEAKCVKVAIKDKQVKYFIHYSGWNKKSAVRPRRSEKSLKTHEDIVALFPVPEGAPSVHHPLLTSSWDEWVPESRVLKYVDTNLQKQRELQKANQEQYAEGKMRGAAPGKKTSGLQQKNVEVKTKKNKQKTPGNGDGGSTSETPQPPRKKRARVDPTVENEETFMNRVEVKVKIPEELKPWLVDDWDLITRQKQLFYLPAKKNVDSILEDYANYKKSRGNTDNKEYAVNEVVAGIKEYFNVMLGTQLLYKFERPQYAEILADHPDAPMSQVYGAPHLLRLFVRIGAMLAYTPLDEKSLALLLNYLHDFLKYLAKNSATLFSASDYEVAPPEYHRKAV
inactive: [1] 0.037 | [2] 0.069 | [3] -0.013 | [4] -0.009 | [5] 0 | [6] 0 | [7] -0.009 | [8] -0.007 | [9] -0.008 | [10] -0.018 | [11] 0.013 | [12] 0.058 | [13] -0.002 | [14] 0.015 | [15] 0.018

MAPKAPK2 (UniProt P49137)
Chain of UniProt P49137 (P49137 whole entry, looked up): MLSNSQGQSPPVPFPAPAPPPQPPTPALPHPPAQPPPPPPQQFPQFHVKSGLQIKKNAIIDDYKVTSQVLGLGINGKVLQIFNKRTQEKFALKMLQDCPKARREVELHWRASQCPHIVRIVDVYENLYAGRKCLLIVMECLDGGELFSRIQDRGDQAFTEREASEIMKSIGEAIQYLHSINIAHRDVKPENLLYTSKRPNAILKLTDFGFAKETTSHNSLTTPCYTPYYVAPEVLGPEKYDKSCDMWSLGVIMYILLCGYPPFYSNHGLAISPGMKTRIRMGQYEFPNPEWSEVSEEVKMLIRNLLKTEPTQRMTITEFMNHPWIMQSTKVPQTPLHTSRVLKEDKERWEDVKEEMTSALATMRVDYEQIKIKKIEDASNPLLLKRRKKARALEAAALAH
active: [12] -0.36
inactive: [1] 0.032 | [2] 0.068 | [3] -0.043 | [4] -0.008 | [5] 0 | [6] 0.01 | [7] 0.032 | [8] 0.148 | [9] 0.022 | [10] 0.008 | [11] -0.019 | [13] 0.072 | [14] -0.014 | [15] 0.04

KNOP1 (UniProt Q1ED39)
Chain of UniProt Q1ED39 (Q1ED39 whole entry, looked up): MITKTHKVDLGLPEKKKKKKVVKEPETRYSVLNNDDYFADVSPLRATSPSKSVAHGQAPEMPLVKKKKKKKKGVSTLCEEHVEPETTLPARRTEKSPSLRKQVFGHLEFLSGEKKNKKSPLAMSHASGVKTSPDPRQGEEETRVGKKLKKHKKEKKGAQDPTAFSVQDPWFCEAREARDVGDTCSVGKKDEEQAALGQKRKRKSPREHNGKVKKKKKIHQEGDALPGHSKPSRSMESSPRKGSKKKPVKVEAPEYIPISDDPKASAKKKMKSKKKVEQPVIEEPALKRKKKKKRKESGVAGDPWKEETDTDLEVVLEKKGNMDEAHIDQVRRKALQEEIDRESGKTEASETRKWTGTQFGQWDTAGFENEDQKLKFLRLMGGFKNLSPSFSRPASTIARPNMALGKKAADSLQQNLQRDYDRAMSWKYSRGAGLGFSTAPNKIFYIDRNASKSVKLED
inactive: [1] -0.09 | [2] 0.055 | [3] -0.028 | [4] -0.095 | [5] -0.001 | [6] -0.169 | [7] -0.01 | [8] 0.007 | [9] 0.048 | [10] -0.062 | [11] 0.019 | [12] 0.063 | [13] 0.005 | [14] 0.03 | [15] -0.035

MRPL27 (UniProt Q9P0M9)
inactive: [1] -0.112 | [2] 0.027 | [3] 0.089 | [4] -0.039 | [5] 0.091 | [6] -0.012 | [7] 0.015 | [8] -0.006 | [9] 0.072 | [10] -0.064 | [12] 0.087 | [13] 0.106 | [14] -0.008 | [15] -0.027

MAPK3 (UniProt P27361)
inactive: [1] 0.009 | [3] -0.026 | [4] 0.141 | [5] -0.019 | [6] 0.016 | [7] -0.013 | [8] 0.022 | [9] 0.094 | [10] -0.003 | [11] -0.016 | [12] -0.005 | [13] 0.02 | [14] 0.038 | [15] -0.013
active: [2] 0.272

METTL21A (UniProt Q8WXB1)
Chain of UniProt Q8WXB1 (Q8WXB1 whole entry, looked up): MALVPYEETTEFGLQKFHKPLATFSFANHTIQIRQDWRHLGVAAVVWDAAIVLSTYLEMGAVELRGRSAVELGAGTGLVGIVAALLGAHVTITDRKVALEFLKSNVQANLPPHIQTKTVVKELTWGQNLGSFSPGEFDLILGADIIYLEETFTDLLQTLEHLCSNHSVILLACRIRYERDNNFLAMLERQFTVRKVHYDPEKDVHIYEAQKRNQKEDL
inactive: [1] 0.017 | [2] 0.055 | [3] 0.023 | [4] 0.026 | [5] -0.064 | [6] -0.069 | [7] -0.005 | [8] -0.001 | [9] -0.007 | [10] 0.003 | [12] 0.07 | [13] -0.016 | [14] -0.013
